In PubChem BioAssay (Tox21):
Active and inactive are the calls of the source. The call rests on the fitted dose curve; in most records, active means well fitted curve in the direction sought with a large enough effect in the repeat runs; inconclusive means weak or mixed curves; inactive means flat fitted curve, though single readings scatter.

experiment: qHTS assay to test for compound auto fluorescence at 590 nm (red) in HepG2 cell free culture (AID 720684); conditions: cell-free medium autofluorescence, red 540/590 nm; series mostly up to 91.3 µM; fluorescence, % of Rose Bengal: at the top concentration
Source text: U.S. Tox21 Program National Center for Advancing Translational Sciences [NCATS] NIH Chemical Genomics Center [NCGC] U.S. Environmental Protection Agency [EPA] National Institutes of Environmental Health Sciences [NIEHS] National Toxicology Program [NTP] U.S. Food and Drug Administration [FDA] Tox21 Assay Overview: Compound auto fluorescence often interferes with screening of the compound library against various biological targets and signaling pathways. Some of these compounds may have fluorophoric properties. Such properties may interfere with the assay outputs resulting in false positives and/or negatives. To decrease such complications and ensure the compound activities are relevant in terms of biological response, the Tox21 10K compound library was screened for auto fluorescence. From the fluorophores used as reporter signals in our screening assays, the auto fluorescence equivalencies of compounds against three fluorophores have been evaluated: Triamterene, Fluorescein and Rose Bengal sodium for blue, green and red fluorescence, respectively. The fluorescence intensities were measured using Excitation/Emission wavelengths at 405/460nm, 485/535nm and 540/590nm for blue, green and red labels, respectively. This assay includes the red fluorescence data.
Tox21 Assay Protocol Summary: 5 uL of culture medium (MEM containing 10% FBS) per well was dispensed into black wall/clear bottom 1536-well plates using a Multidrop Combi Dispenser (ThermoFisher Scientific, Waltham, MA). After 23 nL compound or DMSO vehicle was transferred into assay plate by a pintool work station (Kalypsys, San Diego, CA), fluorescence intensities in the assay plates were measured by an Envision (PerkinElmer, Shelton, CT) plate reader using three labels for measuring blue, green and red fluorescence at […] 460, 535 and 590nm respectively.
On the % scale 0 is the no-effect control and ±100 the full control effect.

SMILES | fluorescence, % of Rose Bengal | outcome
C=Cc1cccc(CCl)c1 | -0.231% [at 203 µM] (inactive) | –
CC(=O)[O-].CC(=O)[O-].CC(=O)[O-].[Cr+3] | 0.066% (inactive) | –
NC1CCC(CC2CCC(N)CC2)CC1 (stereo not given) | 0.255% (inactive) | –
CC1(C)C(C=C(Cl)Cl)C1C(=O)OC(C#N)c1ccc(F)c(Oc2ccccc2)c1 (stereo not given) | -0.0078% (inactive) | –
CCOC(=O)Cc1ccccc1 | 0.0074% (inactive) | –
Cc1cc2c3c(c1)C(c1ccccc1)=N[C@@H](NC(=O)c1ccncc1)C(=O)N3CC2 | 0.0151% (inactive) | –
ClC(Cl)C(Cl)(Cl)Cl | -0.0145% (inactive) | –
CCCN | 0.323% (inactive) | –
CC(C)C(Br)C(=O)NC(N)=O (stereo not given) | -0.401% [at 46 µM] (inactive) | –
CC(=O)[O-].CC(=O)[O-].CC(=O)[O-].[Sb+3] | 0.0344% [at 3.72 µM] (inactive) | –
Cc1c([N+](=O)[O-])c(C)c([N+](=O)[O-])c(C(C)(C)C)c1[N+](=O)[O-] | -0.157% (inactive) | –
Nc1cc(Cl)ccc1Cl | 0.079% (inactive) | –
CN1CCc2cc3c(cc2C1O)OCO3 (stereo not given) | 0.0853% (inactive) | –
C1=CCC=C1 | 0.0401% (inactive) | –
O=C1C2(Cl)C3(Cl)C4(Cl)C(Cl)(Cl)C5(Cl)C3(Cl)C1(Cl)C5(Cl)C24Cl (stereo not given) | – | inactive
Brc1cccc(-c2ccccc2)c1 | -0.0102% (inactive) | –
CC(C)N(C(=O)CCl)c1ccccc1 | – | inactive
CN | -0.0102% [at 95.7 µM] (inactive) | –
Nc1nc(N)c(N)c(N)n1 | 1.43% (inactive) | –
CCNc1nc(NC(C)C(C)C)nc(SC)n1 (stereo not given) | -0.172% (inactive) | –

SMILES | fluorescence, % of Rose Bengal | outcome
CCCCN(CCCC)C(=S)[S-].CCCCN(CCCC)C(=S)[S-].[Ni+2] | 0.246% [at 46 µM] (inactive) | –
C[C@H]1[C@H](c2ccc(Cl)cc2)SC(=O)N1C(=O)NC1CCCCC1 | -0.142% (inactive) | –
O=[N+]([O-])c1ccc(Cl)c(Cl)c1Cl | -0.265% (inactive) | –
O.O.O.O.O.O.O.O=S(=O)([O-])[O-].[Co+2] | – | inactive
Oc1cc(Cl)cc(Cl)c1 | -0.306% (inactive) | –
O=C(Nc1ccc(F)cc1F)c1cccnc1Oc1cccc(C(F)(F)F)c1 | 0.071% [at 95.7 µM] (inactive) | –
CCOP(=O)(Sc1ccccc1)Sc1ccccc1 | -0.181% (inactive) | –
c1ccc2nc(N3CCNCC3)ccc2c1 | -0.0074% [at 46 µM] (inactive) | –
CC(C)=CC1C(C(=O)OC(C#N)c2cccc(Oc3ccccc3)c2)C1(C)C (stereo not given) | -0.507% (inactive) | –
O=S1OCC2C(CO1)C1(Cl)C(Cl)=C(Cl)C2(Cl)C1(Cl)Cl (stereo not given) | – | inactive
Oc1cc(Cl)c(Cl)c(Cl)c1Cl | 0.0046% (inactive) | –
CCC(C)Nc1c([N+](=O)[O-])cc(C(C)(C)C)cc1[N+](=O)[O-] (stereo not given) | -0.172% (inactive) | –
COc1ccc2[nH]cc(CCN(C(C)C)C(C)C)c2c1 | 0.141% [at 95.7 µM] (inactive) | –
c1ccc(N=NNc2ccccc2)cc1 | – | inactive
N#Cc1ccc(N(CC(N)=O)CC(F)(F)F)cc1C(F)(F)F | 0.116% (inactive) | –
O=C(N[C@@H]1N=C(c2ccccc2F)c2cccc3c2N(CC3)C1=O)c1cc2ccccc2[nH]1 | 0.0397% [at 46 µM] (inactive) | –
CCCC[N+]1(C)CCCC1 (tested in a mixture with another compound) | 0.166% [at 95.7 µM] (inactive) | –
N#CC(C#N)=NNc1cccc(Cl)c1 | 0.206% (inactive) | –
CC(C)Br | -0.269% (inactive) | –
Brc1ccc(Oc2ccc(Br)cc2Br)c(Br)c1 | 0.0537% (inactive) | –
